This note sets out measurements from PubChem BioAssay.

For some of these results: Entries with a potency or affinity are not part of this list. Calls of active or inactive are those of the source.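 The calls were made as follows, unless noted: active = normalized viability below 100% at a tested concentration; inactive = the rest.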

Test [1] can be described thus: sensitizers of A549 cells to miR-34 induction, primary screen, imaging, A549 dox-inducible miR-34, nuclei and caspase counts (AID 1347080;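 active = compounds whose cell count with miR-34 switched on is under 0.7 times the count with it off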). The following applies: A549 miR-34 inducible, Hoechst nuclei count, 48 h.
The nature of test [2]: survival rescue of mitochondrial mutant cells in low glucose, primary screen, MELAS cybrids, Rieske KO mouse fibroblasts, CellTiter-Glo (AID 1508586;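 active = mean z-score across replicates of 1.96 or higher in either the MELAS or the Rieske mutant cell line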;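 also: z relative to plate mean and SD of compound and empty wells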). A general note: Cellular ATP, detected with luciferase, serves as a proxy for viable cell number.
Test [3] is described as follows: ovarian cancer cell viability with rucaparib, profiling panel, oncology-focused library, rucaparib conditional (AID 1508598). The settings on record: patient-derived ovarian cancer cells, CellTiter-Glo viability, 144 h, stronger effect = lower value.
Test [4] has as its target NAD(+) hydrolase SARM1 (Homo sapiens) (UniProt Q6SZW1). Briefly: SARM1 TIR NADase inhibitors, cell lysate, NAD-Glo luminescence (AID 1508614;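 active = compound whose remaining NAD level is above about 45 nM, limit read from the data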;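 also: higher remaining NAD means stronger inhibition of SARM1 NADase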). The following applies: SAM-TIR HEK293T lysate NADase, at 1 µM, stronger effect = higher value.
The nature of test [5]: polyglutamine-triggered caspase-3 activation inhibitors, cell-based (AID 1583). The following applies: polyglutamine-induced caspase-3 activation, cell assay; stronger effect = higher value;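 tested at 10 µM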.
Test [6] can be described thus: suppressors of polyQ aggregation in yeast, 75Q-TubU reporter (AID 1593). The following applies: Yeast 75Q polyglutamine aggregation reporter.
The nature of test [7]: rescue of polyQ-huntingtin neuronal dysfunction in worms, whole organism, C. elegans mechanosensory neurons, N-terminal huntingtin (AID 1599). The settings on record: touch response, stronger effect = higher value.
Test [8] is described as follows: inhibitors of mitochondrial cytochrome c release, biochemical, purified mitochondria (AID 1603).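 Also: mouse liver mitochondria challenged with calcium chloride; signal normalized to the plate average as 100%.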 The settings on record: stronger effect = lower value.
Test [9] is described as follows: inhibitors of polyQ protein aggregation (AID 1604). The following applies: polyglutamine-induced protein aggregation inhibition assay; stronger effect = higher value; tested at 2.5 µM.
A short description of test [10]: enhancers of glutamate uptake in motor neurons, MN-1 cell line (AID 1612).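 Also: tested at 1 µM final; 0% = mean of DMSO vehicle wells on each plate; positive means more glutamate uptake than control and negative means less.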 The following applies: MN-1 motor neuron cells, stronger effect = higher value.
The nature of test [11]: reducers of polyQ inclusions in PC12 cells, cell-based, NGF-treated PC12, GFPQ80 (AID 1614).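 Also: lower means fewer inclusions and 0 means no inclusions at all.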 The following applies: PC12 NGF-treated GFP-polyQ80 inclusion reduction.
A short description of test [12]: suppressors of polyglutamine aggregation in yeast, 75Q-TubH (AID 1616). The following applies: S. cerevisiae 75Q-TubH polyglutamine aggregation suppression; stronger effect = higher value.
A short description of test [13]: liver-stage malaria parasite growth inhibition, primary screen, cell-based, HepG2, luciferase luminescence, HepG2 viability (AID 624349; in the data active = parasite load remaining mostly below about 12%, no sharp cut-off; inactive = mostly above about 10%;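 also: 100% = mean of DMSO negative control wells on the same plate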). The settings on record: P. berghei liver stage in HepG2, luciferase luminescence, concentration not given here; parasite load remaining: stronger effect = lower value; viability: measured here: HepG2 viability without parasites.
Test [14] has as its target Mitogen-activated protein kinase 7 (Homo sapiens) (UniProt Q13164). Briefly: ERK5 transactivation activators in reporter cells, primary screen, cell-based, HTS (AID 1508626;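 active = luciferase signal above three times the same-plate solvent-only control wells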;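 also: luciferase driven by Gal4-ERK5 fusion binding five Gal4 sites before minimal TATA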). The settings on record: HeLa Gal4-ERK5 transactivation, 18 h, at 5 µM, stronger effect = higher value.
Test [15] in a line: viability rescue of complex I mutant cybrids, primary screen, cell-based, galactose medium, ATP luminescence (AID 1645843;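 active = z-score of at least 1.8 in each of two replicates, scored against plate mean and spread of sample wells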;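 also: positive z means more ATP and so rescue of galactose-driven cybrid death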). The following applies: complex I mutant cybrid cells, 72 h, stronger effect = higher value.
Setting [16] is: stronger effect = lower value, cell number ratio, induced over uninduced.
The mark [17] stands for this setting: measured here: relative caspase fold change +Dox/-Dox.
Where [18] appears, read: measured here: total cells with miR-34 induction, stronger effect = lower value.
Setting [19] is: measured here: total cells without miR-34 induction.
[20] abbreviates: MELAS cybrid survival, CellTiter-Glo 48 h, stronger effect = higher value.
Setting [21] is: Rieske KO mouse fibroblast survival, CellTiter-Glo 72 h.

The viability is a read-out of living cells in per cent, often relative to untreated cells. One may read the inhibition as the relative decrease from the control value, in per cent.

NAD(+) hydrolase SARM1 (Homo sapiens), sequence (Q6SZW1 whole entry, looked up): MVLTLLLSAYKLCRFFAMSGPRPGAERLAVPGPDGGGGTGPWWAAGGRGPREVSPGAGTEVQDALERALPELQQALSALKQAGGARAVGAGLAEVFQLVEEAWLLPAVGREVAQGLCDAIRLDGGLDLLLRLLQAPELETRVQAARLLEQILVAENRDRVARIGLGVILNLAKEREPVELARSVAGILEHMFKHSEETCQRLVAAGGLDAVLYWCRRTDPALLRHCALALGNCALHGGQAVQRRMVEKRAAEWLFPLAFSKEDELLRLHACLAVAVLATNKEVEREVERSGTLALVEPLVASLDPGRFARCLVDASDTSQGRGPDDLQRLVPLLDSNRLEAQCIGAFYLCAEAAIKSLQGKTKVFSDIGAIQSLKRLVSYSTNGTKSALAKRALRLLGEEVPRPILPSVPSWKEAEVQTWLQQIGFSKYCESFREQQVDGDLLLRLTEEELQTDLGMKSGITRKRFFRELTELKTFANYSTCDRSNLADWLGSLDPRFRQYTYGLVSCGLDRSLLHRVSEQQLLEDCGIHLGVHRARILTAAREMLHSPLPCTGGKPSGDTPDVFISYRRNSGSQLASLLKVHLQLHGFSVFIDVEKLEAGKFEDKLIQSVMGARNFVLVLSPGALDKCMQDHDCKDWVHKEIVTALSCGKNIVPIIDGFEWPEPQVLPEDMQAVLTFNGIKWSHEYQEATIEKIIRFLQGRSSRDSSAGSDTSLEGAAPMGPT
Mitogen-activated protein kinase 7 (Homo sapiens), sequence (Q13164 whole entry, looked up, the tested form may be a part): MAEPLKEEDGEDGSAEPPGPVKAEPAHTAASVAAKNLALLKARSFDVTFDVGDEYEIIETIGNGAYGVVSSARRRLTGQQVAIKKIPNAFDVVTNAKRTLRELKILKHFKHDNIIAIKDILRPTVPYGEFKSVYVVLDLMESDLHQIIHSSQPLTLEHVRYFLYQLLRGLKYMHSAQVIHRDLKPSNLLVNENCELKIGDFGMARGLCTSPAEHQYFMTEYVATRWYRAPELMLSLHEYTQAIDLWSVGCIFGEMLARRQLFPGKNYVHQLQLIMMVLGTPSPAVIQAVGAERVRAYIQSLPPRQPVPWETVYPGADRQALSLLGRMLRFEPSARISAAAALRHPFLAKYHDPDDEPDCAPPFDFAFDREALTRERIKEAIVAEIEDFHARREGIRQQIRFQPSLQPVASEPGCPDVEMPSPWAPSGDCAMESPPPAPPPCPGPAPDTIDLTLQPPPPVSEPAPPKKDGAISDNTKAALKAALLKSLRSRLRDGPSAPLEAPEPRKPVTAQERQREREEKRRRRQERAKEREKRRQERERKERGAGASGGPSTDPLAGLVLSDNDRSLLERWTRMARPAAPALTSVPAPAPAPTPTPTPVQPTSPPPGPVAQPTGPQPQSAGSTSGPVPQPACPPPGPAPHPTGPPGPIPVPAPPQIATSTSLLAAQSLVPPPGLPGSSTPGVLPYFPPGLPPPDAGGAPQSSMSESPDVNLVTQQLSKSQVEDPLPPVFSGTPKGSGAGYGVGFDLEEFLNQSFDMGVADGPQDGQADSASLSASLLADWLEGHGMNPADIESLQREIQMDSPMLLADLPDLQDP

In the case of `CCc1c2c(nc3ccc(OC(=O)N4CCC(N5CCCCC5)CC4)cc13)-c1cc3c(c(=O)n1C2)COC(=O)[C@@]3(O)CC`, the fold change in [1] (setting [16]) was 1.02 (inactive); in test [1] (setting [17]), 1.54. Besides, the figures for the cell count in [1] (setting [18]) and in test [1] (setting [19]) were 2060 and 2030, respectively. Further, the results for the z-score in test [2] (setting [20]) and in test [2] (setting [21]) were 0.2 (inactive) and -0.798, respectively. Also, the viability in test [3] (at 0.000305 µM, OCI-C5x cells, with rucaparib 10 µM, 100% = cells with rucaparib alone) is 115% (inactive); in [3] (at 0.000305 µM, OCI-C5x cells, without rucaparib), 112% (inactive); in [3] (at 0.000305 µM, OCI-P5x cells, with rucaparib 20 µM, 100% = cells with rucaparib alone), 119% (inactive); in test [3] (at 0.000305 µM, OCI-P5x cells, without rucaparib) it was 112% (inactive); in test [3] (at 0.00122 µM, OCI-C5x cells, with rucaparib 10 µM, 100% = cells with rucaparib alone), 114% (inactive); in test [3] (at 0.00122 µM, OCI-C5x cells, without rucaparib), 118% (inactive). Moreover, the viability was 112% (inactive) in test [3] (at 0.00122 µM, OCI-P5x cells, with rucaparib 20 µM, 100% = cells with rucaparib alone); 114% (inactive) in [3] (at 0.00122 µM, OCI-P5x cells, without rucaparib); 119% (inactive) in test [3] (at 0.00488 µM, OCI-C5x cells, with rucaparib 10 µM, 100% = cells with rucaparib alone); 118% (inactive) in test [3] (at 0.00488 µM, OCI-C5x cells, without rucaparib); 106% (inactive) in test [3] (at 0.00488 µM, OCI-P5x cells, with rucaparib 20 µM, 100% = cells with rucaparib alone); 107% (inactive) in [3] (at 0.00488 µM, OCI-P5x cells, without rucaparib). The viability is 117% (inactive) in [3] (at 0.0195 µM, OCI-C5x cells, with rucaparib 10 µM, 100% = cells with rucaparib alone); 110% (inactive) in test [3] (at 0.0195 µM, OCI-C5x cells, without rucaparib); 108% (inactive) in [3] (at 0.0195 µM, OCI-P5x cells, with rucaparib 20 µM, 100% = cells with rucaparib alone); 103% (inactive) in test [3] (at 0.0195 µM, OCI-P5x cells, without rucaparib); 112% (inactive) in [3] (at 0.0781 µM, OCI-C5x cells, with rucaparib 10 µM, 100% = cells with rucaparib alone); 106% (inactive) in [3] (at 0.0781 µM, OCI-C5x cells, without rucaparib). The viability is 104% (inactive) in test [3] (at 0.0781 µM, OCI-P5x cells, with rucaparib 20 µM, 100% = cells with rucaparib alone); 106% (inactive) in [3] (at 0.0781 µM, OCI-P5x cells, without rucaparib); 83.7% (active) in test [3] (at 0.313 µM, OCI-C5x cells, with rucaparib 10 µM, 100% = cells with rucaparib alone); 99.6% (active) in [3] (at 0.313 µM, OCI-C5x cells, without rucaparib); 88.2% (active) in test [3] (at 0.313 µM, OCI-P5x cells, with rucaparib 20 µM, 100% = cells with rucaparib alone); 88.7% (active) in test [3] (at 0.313 µM, OCI-P5x cells, without rucaparib). The viability in test [3] (at 1.25 µM, OCI-C5x cells, with rucaparib 10 µM, 100% = cells with rucaparib alone) is 64.4% (active); in [3] (at 1.25 µM, OCI-C5x cells, without rucaparib), 62.8% (active); in [3] (at 1.25 µM, OCI-P5x cells, with rucaparib 20 µM, 100% = cells with rucaparib alone) it was 48.7% (active); in [3] (at 1.25 µM, OCI-P5x cells, without rucaparib), 37.8% (active); in test [3] (at 5 µM, OCI-C5x cells, with rucaparib 10 µM, 100% = cells with rucaparib alone) it was 35.7% (active); in test [3] (at 5 µM, OCI-C5x cells, without rucaparib) it was 29.9% (active). The viability in test [3] (at 5 µM, OCI-P5x cells, with rucaparib 20 µM, 100% = cells with rucaparib alone) was 23.9% (active); in test [3] (at 5 µM, OCI-P5x cells, without rucaparib), 13.4% (active).

On to `CCOc1nc2cccc(C(=O)OCc3oc(=O)oc3C)c2n1Cc1ccc(-c2ccccc2-c2noc(=O)[nH]2)cc1`, for which the fold change in [1] (setting [16]) is 0.946 (inactive); in test [1] (setting [17]) it was 0.471. In addition, the cell count was 8160 in test [1] (setting [18]) and 8630 in test [1] (setting [19]). Moreover, the results for the z-score in test [2] (setting [20]) and in test [2] (setting [21]) were 0.0175 (inactive) and -0.018, respectively. Moreover, the remaining NAD in test [4] was 10 nM (inactive).

As for `NC[C@H]1O[C@H](O[C@H]2[C@H](O)[C@@H](O[C@H]3O[C@H](CO)[C@@H](O)[C@H](N)[C@H]3O)[C@H](N)C[C@@H]2N)[C@H](O)[C@@H](O)[C@@H]1O`, in test [5], the inhibition is 5.91%. This compound also came in with a score in test [6] of 1.82. The compound also displayed a rescue above control in [7] of -8.71. The cytochrome c release ratio in [8] was found to be 1. Also, the inhibition of aggregation in test [9] worked out at 28.5%. Besides, the glutamate uptake change in [10] came to 2.43%. The inclusion score in test [11] was determined as 2. In addition, the aggregation suppression score in test [12] is 1.68. For the same compound, in test [13], the parasite load remaining was 178% (inactive). Besides, in [13], the viability turned out to be 108%. Also, the fold change was 0.854 (inactive) in [1] (setting [16]) and 1.26 in test [1] (setting [17]). Besides, the values for the cell count in [1] (setting [18]) and in test [1] (setting [19]) were 8420 and 9860, respectively. Besides, the results for the z-score in test [2] (setting [20]) and in test [2] (setting [21]) were -0.387 (inactive) and -0.145, respectively. Besides, the remaining NAD in test [4] was 10 nM (inactive). Moreover, in [14], the luciferase signal is 40 AU (inactive).

On to `O=C(O)CCCNC(=O)NC1CCCCC1`, for which the fold change was 0.89 (inactive) in test [1] (setting [16]) and 0.215 in test [1] (setting [17]). For the same compound, the cell count came to 8970 in [1] (setting [18]) and 10100 in [1] (setting [19]). Moreover, the z-score in [2] (setting [20]) is 0.354 (inactive); in test [2] (setting [21]) it was -0.267; in test [15], 0.455 (inactive).
